The results in this text go back to PubChem BioAssay AID1259313 (Sanford-Burnham Center for Chemical Genomics, 2017).

The whole screen tested about 340,000 compounds, of which about 8,500 (2.5%) were called active.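 Rule for the calls: active = melting temperature shift of at least 10% of the positive control shift, at one fixed dose; inactive = the rest.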 Shown is part of a subset that was picked to be rich in actives.

The assay has as its system Glutamate receptor ionotropic, NMDA 3A (GRIN3A) ligand-binding domain. The assay can be described thus: NR3A LBD thermal stabilization by compounds – biophysical, differential scanning fluorimetry, uHTS, primary screen (AID 1259313). The note with it: at 25 µM, hits give high values, 0% = protein alone, 100% = glycine-bound protein. (In general: DSF heats the sample and reads unfolding from a dye or from intrinsic fluorescence.)
As to `COc1ccccc1N1CCN(S(=O)(=O)CCNC(=O)c2ccc(OC(C)C)cc2)CC1`, the Tm shift relative to glycine control was 0.83% (inactive).
The result for `Cc1[nH]n(C(N)=S)c(=O)c1N=Nc1ccc(Cl)cc1Cl` reads 15% (active).
To `Fc1ccc(OCc2nn3c(Cn4nnc5ccccc54)nnc3s2)cc1` belongs 2.39% (inactive); to `S=c1[nH]nc(-c2ccncc2)n1/N=C/c1ccccc1Cl`, -1.38% (inactive); to `Cc1cc(Cl)c(S(=O)(=O)Nc2ccc3c(c2)OCCO3)cc1OCC(N)=O`, 5.63% (inactive).
Turning to `CCc1cc(C(N)=O)c(NC(=O)c2ccc(OC)cc2)s1`, the Tm shift relative to glycine control is 12.6% (active).
To `Cc1cccc(Nc2nc3c(S(=O)(=O)c4ccccc4)nnn3c3ccccc23)c1C` belongs 1.31% (inactive); to `CCOC(=O)C1=CN(Cc2ccc(Br)cc2)S(=O)(=O)NC1C` (stereo unspecified), -0.08% (inactive); to `CC(C)(Oc1ccc(C2CC2(Cl)Cl)cc1)C(=O)O` (stereo unspecified), -0.77% (inactive).
The result for `CCc1ccccc1NC(=O)CSc1nnc([C@@H](NC(=O)OC(C)(C)C)C(C)CC)o1` (stereo partly specified) reads -1.3% (inactive); that for `Nc1cc(=O)nc(SCc2ccccc2)n1Cc1ccco1`, 10.8% (active).
As for `O=C(Nc1ccc(F)cc1)c1cc2c(s1)CCCC2`, the Tm shift relative to glycine control is 6.13% (inactive).
To `O=C(/C(=C/c1cccc(Cl)c1)c1nc2ccccc2[nH]1)c1ccccc1` belongs 23% (active).
As to `Cc1noc(C)c1S(=O)(=O)Nc1ccc(C(=O)N2CCN(c3ccc(F)cc3)CC2)cc1`, the Tm shift relative to glycine control was -0.58% (inactive).
With `Cn1cccc1C1(C(F)(F)F)NCCNC1=O` (stereo unspecified), the Tm shift relative to glycine control was -0.65% (inactive).
The result for `COc1ccc(-c2ccc(CCC(=O)O)n2NC(=O)c2ccc(C(C)(C)C)cc2)cc1` reads -1.21% (inactive).
For `Cc1ccc(NC(=O)CC2S/C(=N/N=C3\CCCc4ccccc43)NC2=O)cc1` (stereo unspecified), the Tm shift relative to glycine control was 25.5% (active).
To `Cc1noc(C)c1-c1ccc2ncnc(NC(C)c3ccco3)c2c1` (stereo unspecified) belongs -0.81% (inactive); to `Cc1ccc(C(=O)OCC(=O)NC(=O)Cc2ccccc2)c(O)c1`, 0.78% (inactive); to `COc1ccccc1N(CCOc1ccccc1)S(=O)(=O)c1ccccc1`, 12.6% (active).
To `CCOC(=O)c1sc(NC(=O)c2sc(C)nc2C)nc1C` belongs 3.53% (inactive); to `Cc1cccc(NC(=O)C(C)SCc2ccccc2)c1` (stereo unspecified), 1.98% (inactive); to `O=C(Nc1ccc(OC(F)(F)F)cc1)c1ccc2c(c1)no[n+]2[O-]`, -3.76% (inactive).
To `Cc1ccc(Nc2nnc(SCC(=O)c3cc4ccccc4o3)s2)cc1C` belongs 11.5% (active); to `Cc1ccc(CC2C(=O)N(c3ccc(F)cc3)C(=O)C2C)cc1` (stereo unspecified), 1.55% (inactive); to `Cc1cc(C)c(NC(=O)CN2C(=O)NC(Cc3ccccc3)C2=O)c(C)c1` (stereo unspecified), 0.16% (inactive).
With `O=C(c1ccc(F)cc1)N1CCC(n2nnc3ccccc32)CC1`, the Tm shift relative to glycine control is 3.22% (inactive).
The result for `COc1cc2ccccc2cc1C(=O)Nc1ccncc1` reads -12.5% (inactive); that for `O=C(NCC1(N2CCCCC2)CCCCC1)c1cccc(S(=O)(=O)Nc2ccccc2Cl)c1`, -0.85% (inactive).
The result for `COc1ccc(NS(=O)(=O)c2ccc(C)c(C(=O)NNC(=O)c3csc(N4CCOCC4)n3)c2)cc1` reads 0.91% (inactive); that for `Cc1cccc(CSc2ccc(-c3cccs3)nn2)c1`, -7.55% (inactive); that for `O=C(CC1(O)C(=O)N(CN2CCOCC2)c2ccccc21)c1ccccc1` (stereo unspecified), 27.8% (active).
To `COC(=O)Nc1ncc(CN2CCCCC2)s1` belongs 0.99% (inactive); to `CCOn1c(SC(C)C)nc2ccccc2c1=O`, -0.18% (inactive); to `Cc1ccc(C(=O)COC(=O)CCN2C(=O)C3C4CCC(C4)C3C2=O)cc1C` (stereo unspecified), 1.5% (inactive).
Turning to `COc1cc(C(C)=O)ccc1OC(=O)CN1C(=O)c2ccccc2C1=O`, the Tm shift relative to glycine control is -1.44% (inactive).
To `O=C(N/N=C/c1cccc(O)c1)c1cc2c(ccc3ccccc32)o1` belongs 25.4% (active).
To `CC(C)Oc1ccc(/C=N/NC(=O)c2nnn(-c3nonc3N)c2CN(C)C2CCCCC2)cc1` belongs 2.01% (inactive); to `CNC(=S)N/N=C/c1cn(Cc2ccc(C)cc2)c2ccccc12`, -1.66% (inactive).
To `CCOn1c(=O)c(=O)n(O)c2ccccc21` belongs 6.16% (inactive); to `O=c1c2cc(Br)ccc2nc(-c2cccc(Cl)c2)n1O`, -8.87% (inactive); to `COc1ccc(CNC(=O)C[C@H]2C[C@H](C(=O)N3CCOCC3)[C@@]3(CCC4CCCC4)c4[nH]c5ccc(Cl)cc5c4CCN3C2=O)cc1OC`, 10% (active).
With `O=C(N/N=C/c1ccccc1O)C1CCCC1`, the Tm shift relative to glycine control is -0.52% (inactive).
To `CCNc1nc(N)nc(-c2cc(Cl)ccc2OC)n1` belongs 1.29% (inactive); to `CCN(CC(=O)Nc1cc(Cl)ccc1C)C(=O)CSCc1ccccc1`, 3.04% (inactive); to `COc1ccc(CCNC(=O)Cc2ccc(C)cc2)cc1OC`, -3.8% (inactive).
On to `O=C(NCCc1ccc(Cl)cc1Cl)c1cc([N+](=O)[O-])c[nH]c1=O`, for which the Tm shift relative to glycine control is -10.1% (inactive).
On to `Cc1nn(C)c(C)c1S(=O)(=O)N1CCc2ccccc21`, for which the Tm shift relative to glycine control was -0.32% (inactive).
To `Cc1ccc(NC(=O)CSCC(=O)Nc2sccc2C#N)cc1` belongs -2.55% (inactive); to `CCCCCN(C(=O)NC(=O)Nc1ccccc1C)S(C)(=O)=O`, -1.26% (inactive); to `CCOC(=O)N1CCN(S(=O)(=O)c2ccc(C(=O)Nc3ccc(F)cc3F)cc2)CC1`, -2.71% (inactive).
To `Cn1c(=O)[nH]c(=O)c2c1nc(CN1CCN(c3ccccc3F)CC1)n2CCc1ccccc1` belongs -1.61% (inactive).
To `NC(=O)C[C@@H]1NC(=O)CNC(=O)c2cc([N+](=O)[O-])cc(I)c2NCCC(C(N)=O)NC1=O` (stereo partly specified) belongs -1.1% (inactive); to `O=C(N/N=C/c1ccc([N+](=O)[O-])cc1)c1c[nH]c2ccccc12`, 26.3% (active).
On to `CCN(CC)c1ccc(NC(=O)C2CCC(CNc3c(N4CCCC4)c(=O)c3=O)CC2)c(C)c1` (stereo unspecified), for which the Tm shift relative to glycine control is 1.77% (inactive).
The result for `Cc1ccc(S(=O)(=O)c2nnn3c2nc(N2CCN(c4ccccn4)CC2)c2ccccc23)cc1` reads 5.05% (inactive); that for `COC(=O)c1ccc(NC(=O)C23CC4CC(C2)CC(n2cnc(Cl)n2)(C4)C3)cc1`, -0.61% (inactive).
To `Cc1ccc(NC(=O)c2cc(-c3ccccc3O)n[nH]2)cc1C` belongs 26.2% (active); to `CC1CCCN(S(=O)(=O)c2ccc(N(C(=O)c3cnccn3)C(C(=O)NC3CCCCC3)c3cccs3)cc2)C1` (stereo unspecified), 1.68% (inactive); to `CC(C(=O)c1ccc(-c2ccccc2)cc1)[n+]1cccc(Br)c1` (stereo unspecified), -2.4% (inactive).
The result for `CC[C@]1(C(=O)OC)[C@H]2C(=O)N(Cc3ccccc3)C(=O)[C@H]2[C@H]2CN=C(SCc3ccccc3)N21` reads -1.15% (inactive).
`COC(=O)c1ccc(Nc2ncnc3sccc23)cc1`: the Tm shift relative to glycine control is 13% (active).
The result for `O=S(=O)(NC1CCCCC1N1CCN(c2ccccc2F)CC1)c1ccccc1` (stereo unspecified) reads -1.62% (inactive); that for `O=C(Cc1cccs1)Nc1ccc([N+](=O)[O-])cc1`, 0.1% (inactive).
The result for `COC(=O)[C@H](Cc1ccccc1)NC(=O)Nc1ccc(S(N)(=O)=O)cc1` reads -3.46% (inactive); that for `COCCCNC(=O)CNC(=O)c1nn(-c2ccc(OC)cc2)c(=O)c2ccccc12`, -1.01% (inactive); that for `CNc1nc(Nc2ccc(C)c(Cl)c2)nc(N)c1[N+](=O)[O-]`, 25.8% (active).
As for `O=C(NCc1ccccc1)C(c1ccccc1)N(C(=O)c1csnn1)c1ccc(F)cc1` (stereo unspecified), the Tm shift relative to glycine control was -0.6% (inactive).
As for `CCOC(=O)c1oc2c(CN3CCN(C)CC3)c(O)ccc2c(=O)c1-c1ccc(Br)cc1`, the Tm shift relative to glycine control is -3.94% (inactive).
To `COc1ccccc1C(=O)NC(=S)Nc1ccccc1N1CCCCC1` belongs -4.34% (inactive).
To `CCOC(=O)C1=C(CC)Nc2ccccc2N=C1NC(=O)c1cccc(S(=O)(=O)N2CCCC2)c1` belongs 0% (inactive); to `C[C@@H]1C(c2ccc(F)cc2)=NN(c2ccc(Br)cc2)[C@H]1C(=O)N1CCOC1=O`, 7.36% (inactive).
To `O=C(Nc1nnc(SCc2ccc(Cl)cc2Cl)s1)C1COc2ccccc2O1` (stereo unspecified) belongs 15.3% (active); to `C[C@H](NC(=O)C1CC(=O)N(c2ccc3c(c2)OCCO3)C1)C(=O)N1CCC(C(=O)O)CC1` (stereo partly specified), -0.91% (inactive).
In the case of `COc1cc(NC(=O)CSC(=S)N2CCCC2)c(OC)cc1Cl`, the Tm shift relative to glycine control is -1.06% (inactive).
The result for `Nc1cc(N)nc(SCC(=O)Nc2cccc(S(=O)(=O)N3CCCCC3)c2)n1` reads -2.96% (inactive).
For `COc1ccc(OC)c(-c2csc(NC(=O)COC(=O)C3CC3)n2)c1`, the Tm shift relative to glycine control was -1.41% (inactive).
To `Cc1ccc(-c2cn3cc([N+](=O)[O-])ccc3n2)cc1` belongs 0.72% (inactive); to `CCOc1cc(NS(=O)(=O)c2ccc(OC)cc2)c(OCC)cc1NC(C)=O`, 1.23% (inactive).
The result for `O=C1NC(Nc2nc3ccccc3s2)(C(F)(F)F)C(=O)N1C1CCCCC1` (stereo unspecified) reads 13.7% (active).
To `CC1Cc2ccccc2N1CC(=O)Nc1ccc(S(N)(=O)=O)cc1` (stereo unspecified) belongs 6.2% (inactive); to `O=C(O)c1cc(S(=O)(=O)N2CCCCCC2)c(Cl)cc1Cl`, 0.9% (inactive); to `COc1cc(/C=C2\CCCc3c2nc2ccccc2c3C(=O)O)cc(Cl)c1O`, -0.18% (inactive).
In the case of `CCn1c(=S)sc2c(=O)n(CC(=O)Nc3ccc(OC)cc3)c(C)nc21`, the Tm shift relative to glycine control is -1.05% (inactive).
To `Cc1cc(C)cc(OCC(=O)NNC(=O)c2cc3ccccc3oc2=O)c1` belongs 2.22% (inactive); to `CCc1ccccc1NC(=O)c1cc(-c2ccc3c(c2)OCO3)on1`, 0.47% (inactive).
To `CCN(CC(=O)Nc1ccc(S(=O)(=O)N2CCCC2)cc1)CC(=O)Nc1cccc(OC)c1` belongs 0.48% (inactive); to `O=C(CSc1ccc(/C=N/NC(=O)c2cccc(F)c2)o1)Nc1ccccc1`, 12.4% (active).
For `CC(=O)Nc1ccc(NC(=O)COc2ccc(-c3ccccc3)cc2)cc1`, the Tm shift relative to glycine control was 12.4% (active).
The result for `COc1cc(C(=S)NC2CCCCC2)ccc1O` reads -5.68% (inactive); that for `CN(C)C(=O)CCC(=O)N1CCCCC1C(=O)Nc1ccc(Oc2ccccc2F)cc1` (stereo unspecified), -0.77% (inactive).
